Experimental data taken from ChEMBL document CHEMBL4513146, “CO-ADD screening of Karazin Kharkiv National University (Ukraine) compounds”.
Entries with a potency or affinity are not part of this list.

Columns and labels:
[1] = tested on: Klebsiella pneumoniae; conditions: Concentration 32 ug.mL-1;; ASSAY_TEST Inhibition of Bacterial Growth; detection method Absorption (OD600); MEDIA CAMHB; plate type 384well; NBS; CORNING #3640; time 18 hr
[2] = tested on: Candida albicans; conditions: Concentration 32 ug.mL-1; ASSAY_TEST Inhibition of Fungal Growth; detection method Absorption (OD530)
[3] = tested on: Cryptococcus neoformans; conditions: Concentration 32 ug.mL-1; ASSAY_TEST Inhibition of Fungal Growth; detection method Resazurin; Absorption (OD600-OD570); plate type 384well; NBS; CORNING #3640

Compound | Inhibition [1] | Inhibition [2] | Inhibition [3]
Cc1ccc(C)c(NC(=O)Cn2nc3c(SCc4ccc(Cl)cc4)nccn3c2=O)c1 | 13.13% | 3.07% | -22.73%
Cc1cc2nn(CC(=O)N3CCCC3)c(=O)n2c(Nc2ccc(C)c(F)c2)n1 | 9.72% | 0.7% | -5.41%
COc1ccc(NC(=O)Cn2nc3c(N4CCCC(C)C4)nccn3c2=O)cc1OC (stereo not given) | -1.27% | -0.12% | -7.35%
COc1ccccc1Cn1c(=O)c2sccc2n2c(=O)n(Cc3cccc(Br)c3)nc12 | 0.7% | -0.62% | -14.71%
O=C(CSc1nnc2c(=O)n(-c3ccc(Br)cc3)ccn12)c1c[nH]c2ccccc12 | 21.01% | 3.35% | -16.54%
CCOc1ccc(NC(=O)Cn2nc3c(SCc4ccc(Cl)cc4)nccn3c2=O)cc1 | 5.7% | 17.72% | -25.81%
CCc1nnc2c(SCC(=O)Nc3ccc(C(=O)OC)cc3)nc3ccccc3n12 | 5.41% | 4.91% | -21.71%
COC(=O)c1ccccc1NC(=O)Cn1nc2c(Oc3ccccc3C)nccn2c1=O | 8.93% | 0.12% | -8.78%
Cc1ccc(NC(=O)Cn2nc3c(SCc4ccccc4)nccn3c2=O)cc1C | 8.81% | 15.8% | -18.48%
CC(C)CCn1c(=O)c2ccc(C(=O)NC3CCCC3)cc2n2c(=S)[nH]nc12 | -1.87% | 0.86% | -11.12%
